Test results as given in paper PMC7862700, “An all-to-all approach to the identification of sequence-specific readers for epigenetic DNA modifications on cytosine”.

Assays:
Assay in all cases: DAPPL (digital affinity profiling via proximity ligation, sequencing); 10 mM Tris-HCl pH 7.5, 50 mM NaCl, 1 mM DTT, 4% glycerol, room temperature, 30 min; GST-TFs on glutathione beads, 16-mer random dsDNA library, 0.1% formaldehyde crosslink after washing; high values mean tight binding
Conditions in all cases: protein: recombinant; tags: N-terminal GST; dsDNA, one strand shown
FLI1 = target: T1, FLI1 (Homo sapiens, UniProt Q01543 1-452)
T1 sequence: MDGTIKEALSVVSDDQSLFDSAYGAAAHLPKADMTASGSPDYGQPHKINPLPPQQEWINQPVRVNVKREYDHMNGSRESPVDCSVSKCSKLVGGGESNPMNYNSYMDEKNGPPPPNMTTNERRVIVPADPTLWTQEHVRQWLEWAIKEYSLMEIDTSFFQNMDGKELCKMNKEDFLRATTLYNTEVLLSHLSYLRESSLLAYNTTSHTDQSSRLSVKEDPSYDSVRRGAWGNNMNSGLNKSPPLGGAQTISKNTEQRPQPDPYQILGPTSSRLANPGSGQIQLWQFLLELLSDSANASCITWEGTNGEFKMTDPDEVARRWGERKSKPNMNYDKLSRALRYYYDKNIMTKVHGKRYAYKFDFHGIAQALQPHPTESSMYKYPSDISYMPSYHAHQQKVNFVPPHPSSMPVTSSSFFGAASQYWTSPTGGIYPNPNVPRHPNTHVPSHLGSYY
Procedure, shortened: (§1)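 Each value of binding signal is a hexamer's read frequency for a factor divided by the same hexamer's frequency in the tag-only sample. Barcoded, bead-captured GST fusions of human transcription factors made in yeast were pooled with that sample and incubated with 200 nmole of a random double-stranded 16-mer DNA library in Tris/NaCl/DTT/glycerol buffer at room temperature for 30 min. Washing, 0.1% formaldehyde crosslinking, proximity ligation, PCR and Illumina NextSeq500 sequencing followed.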

ELK1 = target: T2, ELK1 (Homo sapiens, UniProt P19419 1-428)
T2 sequence: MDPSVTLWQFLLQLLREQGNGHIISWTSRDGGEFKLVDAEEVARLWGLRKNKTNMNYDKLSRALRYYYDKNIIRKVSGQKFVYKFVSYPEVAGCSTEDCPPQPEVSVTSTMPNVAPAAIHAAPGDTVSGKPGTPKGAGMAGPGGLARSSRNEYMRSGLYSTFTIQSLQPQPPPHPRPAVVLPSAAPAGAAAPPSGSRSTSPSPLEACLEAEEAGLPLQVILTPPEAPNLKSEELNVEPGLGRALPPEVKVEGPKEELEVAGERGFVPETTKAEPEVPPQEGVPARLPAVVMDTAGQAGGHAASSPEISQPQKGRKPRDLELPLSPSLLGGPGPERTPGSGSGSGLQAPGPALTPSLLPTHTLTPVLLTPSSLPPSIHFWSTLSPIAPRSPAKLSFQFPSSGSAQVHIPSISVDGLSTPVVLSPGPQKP
Procedure, shortened: as §1

GABPA = target: T3, GABPA (Homo sapiens, UniProt Q06546 1-454)
T3 sequence: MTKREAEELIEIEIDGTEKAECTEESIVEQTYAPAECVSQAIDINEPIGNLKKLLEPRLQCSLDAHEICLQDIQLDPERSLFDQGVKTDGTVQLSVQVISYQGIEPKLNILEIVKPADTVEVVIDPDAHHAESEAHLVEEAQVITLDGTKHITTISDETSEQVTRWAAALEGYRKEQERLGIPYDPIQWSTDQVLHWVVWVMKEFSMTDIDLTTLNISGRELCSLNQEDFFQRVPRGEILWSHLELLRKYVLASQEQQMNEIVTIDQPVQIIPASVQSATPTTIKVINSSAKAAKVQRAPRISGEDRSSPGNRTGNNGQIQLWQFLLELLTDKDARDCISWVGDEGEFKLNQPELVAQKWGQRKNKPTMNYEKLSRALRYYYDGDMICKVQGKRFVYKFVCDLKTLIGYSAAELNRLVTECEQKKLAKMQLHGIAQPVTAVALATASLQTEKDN
Procedure, shortened: as §1

ERG = target: T4, ERG (Homo sapiens, UniProt P11308 1-479)
T4 sequence: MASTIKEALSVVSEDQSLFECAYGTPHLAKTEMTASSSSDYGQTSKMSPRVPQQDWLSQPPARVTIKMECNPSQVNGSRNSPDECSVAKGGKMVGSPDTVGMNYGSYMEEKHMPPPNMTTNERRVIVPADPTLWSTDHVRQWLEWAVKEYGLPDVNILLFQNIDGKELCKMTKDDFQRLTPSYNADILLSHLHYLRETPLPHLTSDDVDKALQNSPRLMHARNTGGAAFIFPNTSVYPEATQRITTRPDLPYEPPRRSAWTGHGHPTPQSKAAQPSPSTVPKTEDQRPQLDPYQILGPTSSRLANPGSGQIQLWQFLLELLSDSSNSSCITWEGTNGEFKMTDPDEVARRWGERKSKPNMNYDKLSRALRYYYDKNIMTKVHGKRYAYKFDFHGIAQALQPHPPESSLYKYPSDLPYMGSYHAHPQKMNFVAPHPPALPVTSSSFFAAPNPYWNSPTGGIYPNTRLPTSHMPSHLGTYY
Procedure, shortened: as §1

ELF1 = ELF1 (Homo sapiens, UniProt P32519 1-619)
Sequence of ELF1 (P32519 whole entry): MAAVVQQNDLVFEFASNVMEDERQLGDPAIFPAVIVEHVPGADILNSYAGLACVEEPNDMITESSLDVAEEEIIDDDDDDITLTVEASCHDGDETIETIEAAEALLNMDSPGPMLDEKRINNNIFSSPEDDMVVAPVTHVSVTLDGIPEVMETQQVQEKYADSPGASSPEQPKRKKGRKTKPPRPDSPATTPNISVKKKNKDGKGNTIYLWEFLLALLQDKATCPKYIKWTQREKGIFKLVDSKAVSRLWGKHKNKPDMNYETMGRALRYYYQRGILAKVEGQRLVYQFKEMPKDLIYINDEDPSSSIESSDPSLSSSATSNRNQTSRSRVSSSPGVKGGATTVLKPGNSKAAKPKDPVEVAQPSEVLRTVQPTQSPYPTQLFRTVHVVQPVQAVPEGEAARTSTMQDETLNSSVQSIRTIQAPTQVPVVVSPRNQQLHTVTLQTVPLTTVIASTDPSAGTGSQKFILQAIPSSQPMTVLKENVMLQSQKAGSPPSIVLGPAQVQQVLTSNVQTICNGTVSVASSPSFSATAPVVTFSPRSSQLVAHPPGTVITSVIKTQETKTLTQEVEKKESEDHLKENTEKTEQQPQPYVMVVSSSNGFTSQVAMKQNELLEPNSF
Procedure, shortened: as §1

EHF = target: T5, EHF (Homo sapiens, UniProt Q9NZC4 1-300)
T5 sequence: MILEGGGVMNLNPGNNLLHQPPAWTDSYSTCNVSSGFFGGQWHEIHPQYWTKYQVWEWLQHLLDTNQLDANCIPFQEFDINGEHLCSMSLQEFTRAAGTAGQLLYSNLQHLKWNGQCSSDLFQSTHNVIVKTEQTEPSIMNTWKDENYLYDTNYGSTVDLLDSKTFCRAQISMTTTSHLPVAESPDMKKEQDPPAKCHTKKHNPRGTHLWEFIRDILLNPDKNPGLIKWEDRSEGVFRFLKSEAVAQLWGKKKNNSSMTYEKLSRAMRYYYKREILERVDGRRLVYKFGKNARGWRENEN
Procedure, shortened: as §1

SPI1 = SPI1 (Homo sapiens, UniProt P17947 1-270)
Procedure, shortened: as §1

SPIB = SPIB (Homo sapiens, UniProt Q01892 1-262)
Sequence of SPIB (Q01892 whole entry): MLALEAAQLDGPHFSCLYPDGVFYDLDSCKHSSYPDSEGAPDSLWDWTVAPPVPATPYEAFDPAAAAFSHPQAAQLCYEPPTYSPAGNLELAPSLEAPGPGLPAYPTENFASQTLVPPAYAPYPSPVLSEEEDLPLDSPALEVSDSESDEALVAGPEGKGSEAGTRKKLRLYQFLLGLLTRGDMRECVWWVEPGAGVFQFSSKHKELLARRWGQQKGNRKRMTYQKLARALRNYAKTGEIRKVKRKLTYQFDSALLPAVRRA
Procedure, shortened: as §1

Sequence | binding signal (FLI1) | binding signal (ELK1) | binding signal (GABPA) | binding signal (ERG) | binding signal (ELF1) | binding signal (EHF) | binding signal (SPI1) | binding signal (SPIB)
AACACC | 1.19 fold enrichment (6-mer frequency, TF over GST control) | 1.18 fold enrichment (6-mer frequency, TF over GST control) | 1.11 fold enrichment (6-mer frequency, TF over GST control) | 1.15 fold enrichment (6-mer frequency, TF over GST control) | 1.11 fold enrichment (6-mer frequency, TF over GST control) | 1.12 fold enrichment (6-mer frequency, TF over GST control) | 1.04 fold enrichment (6-mer frequency, TF over GST control) | 1.16 fold enrichment (6-mer frequency, TF over GST control)
TATCGC | 1.13 fold enrichment (6-mer frequency, TF over GST control) | 1.16 fold enrichment (6-mer frequency, TF over GST control) | 1.23 fold enrichment (6-mer frequency, TF over GST control) | 1.15 fold enrichment (6-mer frequency, TF over GST control) | 1.16 fold enrichment (6-mer frequency, TF over GST control) | 1.28 fold enrichment (6-mer frequency, TF over GST control) | 1.08 fold enrichment (6-mer frequency, TF over GST control) | 1.16 fold enrichment (6-mer frequency, TF over GST control)
CCAAAT | 1.02 fold enrichment (6-mer frequency, TF over GST control) | 1.1 fold enrichment (6-mer frequency, TF over GST control) | 1.01 fold enrichment (6-mer frequency, TF over GST control) | 1.1 fold enrichment (6-mer frequency, TF over GST control) | 1.16 fold enrichment (6-mer frequency, TF over GST control) | 1.05 fold enrichment (6-mer frequency, TF over GST control) | 1.09 fold enrichment (6-mer frequency, TF over GST control) | 1.04 fold enrichment (6-mer frequency, TF over GST control)
AATCAT | 1.13 fold enrichment (6-mer frequency, TF over GST control) | 1.12 fold enrichment (6-mer frequency, TF over GST control) | 1.19 fold enrichment (6-mer frequency, TF over GST control) | 1.12 fold enrichment (6-mer frequency, TF over GST control) | 1.16 fold enrichment (6-mer frequency, TF over GST control) | 1.17 fold enrichment (6-mer frequency, TF over GST control) | 1.07 fold enrichment (6-mer frequency, TF over GST control) | 1.21 fold enrichment (6-mer frequency, TF over GST control)
AGGCTC | 1.04 fold enrichment (6-mer frequency, TF over GST control) | 1.03 fold enrichment (6-mer frequency, TF over GST control) | 1.12 fold enrichment (6-mer frequency, TF over GST control) | 1.06 fold enrichment (6-mer frequency, TF over GST control) | 1.12 fold enrichment (6-mer frequency, TF over GST control) | 1.08 fold enrichment (6-mer frequency, TF over GST control) | 1.02 fold enrichment (6-mer frequency, TF over GST control) | 1.03 fold enrichment (6-mer frequency, TF over GST control)
ACGCTG | 1.14 fold enrichment (6-mer frequency, TF over GST control) | 1.19 fold enrichment (6-mer frequency, TF over GST control) | 1.23 fold enrichment (6-mer frequency, TF over GST control) | 1.18 fold enrichment (6-mer frequency, TF over GST control) | 1.19 fold enrichment (6-mer frequency, TF over GST control) | 1.23 fold enrichment (6-mer frequency, TF over GST control) | 1.11 fold enrichment (6-mer frequency, TF over GST control) | 1.05 fold enrichment (6-mer frequency, TF over GST control)
CAACAC | 1.13 fold enrichment (6-mer frequency, TF over GST control) | 1.23 fold enrichment (6-mer frequency, TF over GST control) | 1.19 fold enrichment (6-mer frequency, TF over GST control) | 1.1 fold enrichment (6-mer frequency, TF over GST control) | 1.13 fold enrichment (6-mer frequency, TF over GST control) | 1.09 fold enrichment (6-mer frequency, TF over GST control) | 1.06 fold enrichment (6-mer frequency, TF over GST control) | 1.06 fold enrichment (6-mer frequency, TF over GST control)
CTGTTG | 1.08 fold enrichment (6-mer frequency, TF over GST control) | 1.02 fold enrichment (6-mer frequency, TF over GST control) | 1.11 fold enrichment (6-mer frequency, TF over GST control) | 1.09 fold enrichment (6-mer frequency, TF over GST control) | 1.1 fold enrichment (6-mer frequency, TF over GST control) | 1.13 fold enrichment (6-mer frequency, TF over GST control) | 1.16 fold enrichment (6-mer frequency, TF over GST control) | 1.15 fold enrichment (6-mer frequency, TF over GST control)
